Assay outcomes deposited in PubChem BioAssay by several laboratories.
CCHFV vOTU inh: blocks the CCHF virus ovarian tumor domain protease; inhibition, % at 11.5 µM; CCHFV vOTU protease, Pep-AMC fluorescence; hit rate 0.55% among 370,000; AID 651958; in the data active = inhibition above about 30%
FBA Mtb inh: inhibitors of M. tuberculosis fructose-bisphosphate aldolase; P9WQA3; purified M. tuberculosis FBA, fluorescence read-out; inhibition, % at 1 µM; hit rate 2.3% among 360,000; AID 588726
Target sequence (P9WQA3 whole entry, looked up): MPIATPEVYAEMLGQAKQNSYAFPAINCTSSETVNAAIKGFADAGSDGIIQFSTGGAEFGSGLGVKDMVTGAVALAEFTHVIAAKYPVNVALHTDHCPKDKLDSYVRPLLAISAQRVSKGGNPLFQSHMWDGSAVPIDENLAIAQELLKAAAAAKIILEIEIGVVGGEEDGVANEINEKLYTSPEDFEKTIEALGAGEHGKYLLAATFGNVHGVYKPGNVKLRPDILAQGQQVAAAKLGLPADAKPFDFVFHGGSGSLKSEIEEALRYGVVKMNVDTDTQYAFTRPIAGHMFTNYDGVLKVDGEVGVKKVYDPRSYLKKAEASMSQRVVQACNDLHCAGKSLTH
GDH-TPI counter-1: GDH-TPI coupled enzyme inhibition counter-screen; GDH-TPI coupled enzyme counterscreen, NADH absorbance; inhibition, % at 4.8 µM; hit rate 1.2% among 360,000; AID 588335; in the data active = inhibition above about 30%
Mtb bLac sens: beta-lactam sensitization of Mtb H37Rv. AID 434955. hit rate 0.27% among 330,000. M. tuberculosis H37Rv growth with meropenem, percent inhibition. inhibition, % at 25 µM; call rule not given here;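 note: growth measured after seven days incubation then overnight dye step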
MazF activator: MazEF (E. coli) toxin RNase activation; P0AE70; FAM/BHQ RNA-DNA oligo cleavage fluorescence, 5 h; activation, % at 20 µM; hit rate 0.32% among 350,000; AID 504720; in the data active = activation above about 50%
Mtb FBA confirm: Mtb FBA inhibition, confirmed; shares compounds with FBA Mtb inh; purified M. tuberculosis FBA, fluorescence read-out; inhibition, % at 1 µM; hit rate 78% among 5,600; AID 651616
GDH-TPI counter-2: GDH-TPI inhibition counter-screen for FBA inhibitors; shares compounds with FBA Mtb inh; GDH-TPI coupled enzyme counterscreen, fluorescence; inhibition, % at 1 µM; hit rate 81% among 5,600; AID 652141; in the data active = inhibition above about 10%
Numbers stand for hits; n = inactive; x = no result shown; + = active, no number. Hits are enriched below; roughly 4% of the tested compounds scored in any of these assays. Cut-off read from the data, not from the text of the source, unless noted: active = inhibition above about 27%; inactive = the rest.

SMILES	CCHFV vOTU inh	FBA Mtb inh	GDH-TPI counter-1	Mtb bLac sens	MazF activator	Mtb FBA confirm	GDH-TPI counter-2
Cc1cc(=O)oc2cc(NC(=O)Cc3ccccc3[N+](=O)[O-])ccc12	n	63.1	n	n	n	29.5	18.6
CCCCCC(=O)NC1CCCCN(Cc2cccc(Cl)c2)C1=O (stereo not given)	n	x	x	x	x	x	x
COCc1cn(-c2ccc3c(c2)[C@]2(CC(=O)N(C)C2c2ccccc2)C(=O)N3CC(C)C)nn1 (stereo not given in full)	n	x	x	x	x	x	x
O=S(=O)(NCc1ccccc1)c1ccc(-c2cnc(C3CC3)o2)cc1	n	27	n	n	n	+	158
O=C(O)/C=C/c1cn(-c2ccccc2)nc1-c1ccccc1	n	n	n	n	n	x	x
CN(C)c1cc2c3ccccc3n(C)c2cc1N	n	71	n	x	n	147	134
Cc1ccccc1N1CCN(S(=O)(=O)c2ccc3c(c2)n(C)c(=O)c(=O)n3C)CC1	n	x	x	x	x	x	x
CC(=O)Nc1ccc(S(=O)(=O)Nc2cccc(-c3nc4ccccc4o3)c2)cc1	n	55.2	n	n	n	57.7	53.0
O=C(O)c1cccnc1SCc1cn2cc(Br)ccc2n1	n	n	n	n	n	x	x
COC(=O)C1(C)Nc2ccccc2C(=O)N1c1ccccc1C (stereo not given)	n	52	n	n	n	102	71
O=c1oc(CCO)cc2ccc(Br)cc12	n	n	n	n	n	x	x
COc1ccc(OCc2nn3c(-c4ccccc4)nnc3s2)cc1	n	x	x	x	x	x	x
COc1ccccc1NC(=O)COC(=O)c1cc2ccccc2cc1O	n	n	n	n	n	x	x
Cc1cccn2c(=O)c3cc(C(=O)NCCCn4ccnc4)n(C)c3nc12	n	59.0	n	n	n	76.8	53.4
COc1ccccc1CNC(=O)N(CCc1c(C)[nH]c2ccccc12)Cc1cccs1	n	x	x	x	x	x	x
Clc1ccc(-n2c(Cc3cccs3)nnc2SC/C=C/c2ccccc2)cc1	n	x	x	x	x	x	x
CC(C)(C)C(=O)Nc1ccc2oc(-c3cc(F)c(F)cc3Cl)nc2c1	n	53	n	n	n	70	47
CC(=O)OCC1OC(Sc2cccc3cccnc23)C(OC(C)=O)C(OC(C)=O)C1OC(C)=O (stereo not given)	n	35.9	n	n	n	+	158.9
COc1ccc(CN(C(=O)c2cccs2)c2ccccc2C(=O)O)cc1	n	n	n	n	n	x	x
Oc1ccc(-c2nc3cnccn3c2Nc2ccc3c(c2)OCCO3)cc1	n	n	n	n	n	x	x
O=C1c2ccccc2NC(c2cccc(O)c2)N1c1ccccc1 (stereo not given)	n	42.4	n	n	n	128.7	107.3
COC(=O)C1=C(C)NC2=C(C(=O)CCC2)C1c1cccc(C)n1 (stereo not given)	n	27.7	n	n	n	147.0	121.1
O=C(O)CCc1ccc(-c2ccccc2)n1CC1CCCO1 (stereo not given)	n	37	n	n	n	133	119
O=C(CSc1nnc(SCc2cccc3ccccc23)s1)Nc1ccccc1-c1ccccc1	n	x	x	x	x	x	x
NC(c1csc(Nc2ccc(C(=O)c3ccccc3)cc2)n1)C1CCCCC1 (stereo not given)	n	n	n	x	x	x	x
SMILES	CCHFV vOTU inh	FBA Mtb inh	GDH-TPI counter-1	Mtb bLac sens	MazF activator	Mtb FBA confirm	GDH-TPI counter-2
COc1ccc(OC)c(CC(=O)Nc2ccc3c(c2)c(=O)n(C)n3Cc2cccc(C(F)(F)F)c2)c1	n	110.7	n	x	x	36.4	27.5
Cc1ccccc1C(=O)n1ccc2ccc(-c3ccc4ccn(Cc5ccc(C#N)cc5)c4c3)cc21	n	x	x	x	x	x	x
Cc1ccc(C)c(Cc2c(C)nc3c(C(=O)N4CCOCC4)cnn3c2C)c1	n	62	n	n	n	x	+
C[C@H](O)[C@@H]1C(=O)N2CCc3c([nH]c4ccccc34)[C@@H]2C[C@@H]1N(C)C(=O)Nc1cccc2ccccc12	n	73.8	x	x	x	n	24.1
CCN(CC)CCNC(=O)C(C)c1nn(C)c(=O)c2ccccc12 (stereo not given)	n	n	n	n	n	x	x
CN(C(=O)c1cccs1)c1ccccc1C(=O)O	n	27	n	n	n	n	n
CCCC(=O)Nc1ccc(-c2nc3cc(C)ccc3o2)cc1	n	96	n	n	n	76	77
Cc1c(CC(=O)NCCC(C)C)c(=O)oc2cc3c(cc12)CCC(C)(C)O3	n	42	n	n	n	90	71
Cc1cc2nc(C3CCCCC3)c(CC(C)(C)C)n2c(C)c1Br	n	n	x	x	x	x	x
COc1ccc(CN2C(=O)Cc3c2nc(N)c2c(N)nc(N4CCOCC4)c(C#N)c32)cc1	n	41	n	n	n	+	+
COc1ccc(-c2cc(C(F)(F)F)n3nc(C(=O)NCc4ccco4)cc3n2)cc1	n	47.0	34.2	n	n	106.4	79.8
